Only some compounds are listed: those with a hit (about 4.6% of all), similar ones and a draw of the others.
tim23-1 inh: tim23-1 yeast growth inhibition; S. cerevisiae tim23-1 growth, BacTiter-Glo luminescence, 24 h; 330,000 compounds, 1.3% hits; inhibition, % at 20 µM;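 active = growth inhibition of the mutant yeast at or above 50%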;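 also: temperature-sensitive mutant grown at 25 °C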
NLRP3 yeast inh: NALP3 inhibition in yeast. Yeast reconstituted NLRP3/ASC/caspase-1, beta-gal luminescence, 24 h. inhibition, % at 10 µM. 330,000 compounds, 0.39% hits;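 active = inhibition of 50% or more; inactive = inhibition below 50%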
PfHsp90 set2: inhibits growth of yeast expressing Plasmodium falciparum Hsp90; inhibition, % at 9.4 µM; S. cerevisiae expressing PfHsp90, BacTiter-Glo ATP, 48 h; yeast lacking PDR1 and PDR3 efflux regulators; 310,000 compounds, 0.32% hits;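 active = every replicate shows inhibition above about 80%, whatever the replicate mean, limit read from the data; inconclusive = mean inhibition reaches the set limit but some replicate falls short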
tim10-1 inh: inhibits growth of tim10-1 mutant yeast. 330,000 compounds, 2.2% hits. S. cerevisiae tim10-1 ts strain growth, BacTiter-Glo, 24 h. inhibition, % at 20 µM;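 active = inhibition of at least 40%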;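 also: mutant grown at 25 °C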
TIM10 inh: inhibits growth of TIM10 yeast strain; 330,000 compounds, 1.4% hits; AID 463195; inhibition, % at 10 µM; S. cerevisiae TIM10 strain growth, BacTiter-Glo luminescence, 24 h;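 active = inhibition of 40% or more at the single tested concentration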;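 also: wild-type TIM10 isogenic control strain grown at permissive 25 °C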
SKKanGAS inh: blocks kanamycin growth of S. pyogenes SKKanGAS strain; 300,000 compounds, 1.3% hits; BacTiter-Glo, 6 h; inhibition, % at 7.5 µM; AID 1662;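 active = mean replicate score, as percent of positive control median, at least 50; inconclusive = mean below 50 but one replicate at or above 50; inactive = mean and every replicate below 50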;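 also: strain carries kanamycin resistance gene driven by streptokinase promoter and grows in 40 µg/ml kanamycin; loss of luminescence reflects streptokinase promoter inhibition or plain growth inhibition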
Hits are given with their value; n = inactive; u = inconclusive; x = no result given.

SMILES	tim23-1 inh	NLRP3 yeast inh	PfHsp90 set2	tim10-1 inh	TIM10 inh	SKKanGAS inh
COc1cc(OC)cc(C(=O)Nc2cccc(-c3ccc(N4CCOCC4)nn3)c2)c1	n	n	n	n	n	54.5
O=C(Nc1nnc(-c2ccc3c(c2)OCCO3)o1)c1ccc(Cc2ccccc2)cc1	n	n	n	n	n	102
CCN(CC(=O)Nc1ccc(NC(C)=O)cc1)C(=O)CC1OC(=O)c2ccccc21 (centres undefined)	n	n	n	n	n	n
Cc1nnc(SCC2=C(C(=O)O)N3C(=O)C(NC(=O)c4cc(F)c(F)cc4Cl)C3SC2)s1 (centres undefined)	n	n	n	n	n	109.1
COc1ccc2c(c1)c(CC(=O)Nc1cccc(S(N)(=O)=O)c1)c(C)n2C(=O)c1ccc(Cl)cc1	n	n	n	n	n	85.6
COc1ccc(CCC(=O)N2CCN(S(=O)(=O)c3cccc(Cl)c3)CC2)cc1	n	n	n	n	n	x
CC(C)C[C@H](NC(=O)c1nc[nH]c1C(=O)N[C@@H](CC(C)C)C(=O)OC(C)(C)C)C(=O)OCc1ccccc1	n	n	x	n	n	58
O=C(/C=C/c1ccccc1)NC(NC(=S)Nc1cc(Cl)ccc1Cl)C(Cl)(Cl)Cl (centres undefined)	n	n	n	n	n	51.9
Cc1ccc(-c2csc3nc[nH]c(=S)c23)cc1C	n	n	n	n	n	93
O=C(O)c1ccc(N/N=C/c2ccc(-c3cc(Cl)ccc3Cl)o2)cc1	n	n	n	n	n	76
O=c1nc(-c2ccccc2)n(-c2ccccc2)[nH]1	n	n	n	n	n	n
CCC(Oc1ccccc1)C(=O)NCc1ccc(S(N)(=O)=O)cc1 (centres undefined)	n	n	n	n	n	n
O=C(C(Cc1ccccc1)n1cccc1)N1CCCCC1 (centres undefined)	n	n	n	n	n	n
O=C1C[C@@H]2c3c(cccc3CN1Cc1ccc(F)cc1)C[C@@H](O)[C@H]2O	n	n	x	n	n	x
CCN(Cc1ccccc1)C(=O)C1CCN(c2ncnc3c2nc2n3CCCCC2)CC1	n	n	n	n	n	n
CCOC(=O)Cc1csc(NS(=O)(=O)c2ccc(SC)cc2)n1	n	n	n	n	n	n
O=C1CCC(C(=O)N2CCN(c3ccccc3)CC2)CN1CC1CCCCC1 (centres undefined)	n	n	n	n	n	n
COc1cccc(NCc2cc(=O)oc3cc(-c4ccccc4)c(O)cc23)c1	n	n	n	n	n	110
O=C(N/N=C/c1c[nH]c2ccccc12)c1[nH]c2ccc(Br)cc2c1-c1ccccc1	x	x	n	x	x	73
O=C(CCCN1C(=O)/C(=C/c2cccc(Br)c2)SC1=S)Nc1cccnc1	n	n	n	n	n	n
COc1ccc(Cl)cc1C(=O)NNC(=S)NC(=O)c1cc(-c2ccc(Cl)cc2)nc2ccccc12	n	n	n	n	n	70.8
Cc1ccc(C2CC(c3ccc(Cl)cc3)=NNC2=O)cc1 (centres undefined)	n	n	x	n	n	n
COc1ccc(/C=N/NC(=O)c2cc3cc(OC)c(OC)cc3[nH]2)cc1	n	n	n	n	n	n
CC(CNC(=O)COC(=O)c1cccnc1Cl)c1ccccc1 (centres undefined)	n	n	n	n	n	x
CCCCCn1c(N)c(-c2nc3ccccc3s2)c2c([N+](=O)[O-])nn(CC)c(=O)c21	n	n	x	n	n	54.3
SMILES	tim23-1 inh	NLRP3 yeast inh	PfHsp90 set2	tim10-1 inh	TIM10 inh	SKKanGAS inh
COc1ccc(NC(=O)C2CCCN(c3ncccn3)C2)cc1 (centres undefined)	n	n	n	n	n	n
CC[C@H]1OC(=O)[C@H](C)[C@@H](O[C@H]2C[C@@](C)(OC)[C@@H](O)[C@H](C)O2)[C@H](C)[C@@H](O[C@@H]2O[C@H](C)C[C@H](N(C)C)[C@H]2O)[C@](C)(O)C[C@@H](C)C(=NOCOCCOC)[C@H](C)[C@@H](O)[C@]1(C)O	n	n	n	n	n	107
O=S(=O)(c1ccc(Cl)s1)N1CCN(Cc2ccccc2)CC1	n	n	n	n	n	n
CC(=NNC(=S)Nc1ccccc1Cl)c1ccccn1	x	x	99	x	x	x
N=C1S/C(=C\c2cccc3ccccc23)C(=O)N1c1ccc(F)cc1	n	n	n	n	n	55.9
CC[C@H]1OC(=O)[C@H](C)[C@@H](O[C@H]2C[C@@](C)(OC)[C@@H](O)[C@H](C)O2)[C@H](C)[C@@H](O[C@@H]2O[C@H](C)C[C@H](N(C)C)[C@H]2O)[C@](C)(OC)C[C@@H](C)C(=O)[C@H](C)[C@@H](O)[C@]1(C)O	n	n	n	n	n	104
COC(=O)[C@]1(C)N[C@H](CN(C)C(=O)Nc2ccc(C(F)(F)F)cc2)[C@@H]2C(=O)N(C)C(=O)[C@@H]21	n	n	n	n	n	x
NC(=O)c1ccsc1NC(=O)CCS(=O)(=O)c1ccc(Cl)cc1	n	n	n	n	n	x
Cc1cc(C)cc(-n2c(C)cc(/C=C3\C(=N)N4N=C(CC(C)C)SC4=NC3=O)c2C)c1	n	n	n	n	n	69
O=C(CN1C(=O)NC2(CCOc3ccccc32)C1=O)NCCc1ccccc1 (centres undefined)	n	n	n	n	n	x
O=C(/C=C/c1ccccc1)NC(NC(=S)Nc1ccc(Cl)cc1)C(Cl)(Cl)Cl (centres undefined)	n	n	n	n	n	63.3
Oc1cccc2ccc(/C=C/c3ccccc3Cl)nc12	n	n	99.9	n	n	98.9
CN(C(=O)COC(=O)c1cccc(F)c1)c1ccccc1	n	n	n	n	n	n
Cc1cc(N2CCN(c3cccc(C)c3C)CC2)nc(-c2ccccc2)n1	n	n	135	n	n	n
CCOc1ccc(Cl)cc1S(=O)(=O)N1CCCC1	n	n	n	n	n	n
Clc1ccc(-c2nc(N3CCCCC3)nc3ccccc23)cc1	n	n	n	n	n	90
O=C(N/N=C/c1cc(Br)cc(Br)c1O)c1cccc(S(=O)(=O)N2CCOCC2)c1	n	n	n	n	n	107.3
COc1ccc(/C=N/NC(=O)c2nc(-c3ccccc3)n(-c3ccccc3)n2)c(O)c1	n	n	n	n	n	n
COc1ccc(NC(=O)CCc2nnc3ccc(N4CCC(C)CC4)nn23)cc1OC	n	n	n	n	n	n
CCCC1=NN2C(=N)/C(=C\c3cc(C)n(-c4cc(C)cc(C)c4)c3C)C(=O)N=C2S1	n	n	n	n	n	72
N=C1SCC(=O)N1c1ncc(Cc2cccc(Cl)c2)s1	x	x	n	x	x	84
COc1cc(OC)c(/C=C2\C(=O)Nc3ccccc32)c(OC)c1	n	n	x	n	n	x
Cc1cc2oc(=O)cc(CNc3ccccc3F)c2cc1O	n	n	n	n	n	51
CCCc1cnc(NCCNCC(O)COc2ccc(Cl)c(Cl)c2)nc1 (centres undefined)	n	n	n	n	n	n
CCOC(=O)c1cnc(-n2nc(C)cc2C)nc1Nc1ccc(C)cc1	x	x	n	x	x	95
COC(=O)C1C2C=CC3(CN(c4cccc(Cl)c4)C(=O)C13)O2 (centres undefined)	n	n	n	n	n	n
COc1cccc(C2CCCN2Cc2nc(-c3cnccn3)no2)c1 (centres undefined)	n	n	n	n	n	n
COc1ccc(C2=NNC(c3cc(Cl)cc4c3OCOC4)C2)c(O)c1 (centres undefined)	n	n	x	n	n	n

Assay outcomes as filed in PubChem.
